Shown are actives, neighbours in structure and some others; about 2.8% of the full set was active somewhere.
PP1 inh: PP1-alpha phosphatase inhibitors, primary screen, counter-screen for PP5 inhibitor project, biochemical, fluorescence, OMFP substrate, single point | Serine/threonine-protein phosphatase PP1-alpha catalytic subunit (Homo sapiens), P62136 | purified PP1alpha | inhibition, % at 6.7 µM | 320,000 tested, 0.9% active | AID 2235, 2010;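 active = inhibition above the mean inhibition of all tested compounds plus 3 SD, computed separately for each screening campaign, cut at about 15% in these data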
PG9 binder: binders of HIV-1 gp120 antibody PG9, primary screen, biochemical, TR-FRET | TR-FRET gp120-PG9 antibody binding | 360,000 tested, 0.43% active | HIV-1 gp120 / PG9 antibody interaction | inhibition, % at 6.7 µM; in the data active = inhibition above about 8.5%
NR1D1 modulator: modulators of Rev-erb alpha DNA binding, primary screen, biochemical, FITC-DNA, fluorescence polarization, uHTS; Rev-erbα–FITC-DNA binding, 90 min; activity, % at 10 µM; 370,000 tested, 0.79% active;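 active = activity above about 14%, limit read from the data; passing the limit was not always enough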;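 also: 0% = DMSO wells with 35 nM protein and 100% = DMSO wells with 750 nM protein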
GASC-1 inh: inhibitors of GASC-1 histone demethylase, primary screen, biochemical, fluorescence, DELFIA europium. AID 2099, 2009. GST-JMJD2C(1-420) H3K9me3 demethylation. 330,000 tested, 0.069% active. inhibition, % at 2.35 µM;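 active = more than half of a compound's replicate wells show inhibition beyond 50%, single wells judged on their own value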;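 also: signal counts dimethyl H3K9 product captured on neutravidin plate; 0% = median of DMSO wells and 100% = 0.3 times that DMSO median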
PP5 inh: PP5 phosphatase inhibitors, primary screen, biochemical, fluorescence. Serine/threonine-protein phosphatase 5 (Homo sapiens), P53041. purified PP5c, OMFP substrate fluorescence. inhibition, % at 6.7 µM. 320,000 tested, 0.18% active. AID 1987, 2009;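 active = inhibition above the campaign's mean inhibition across all tested compounds plus 3 SD, cut at about 9.5% in these data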;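 also: 0% = DMSO only and 100% = 100 µM cantharidin control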
proKLK7 act: proKLK7 zymogen activators, primary screen, biochemical, fluorescence intensity | purified proKLK7, EDANS-DABCYL substrate fluorescence; 100% is mature enzyme control, 0% vehicle | Kallikrein-7 (Homo sapiens), P49862 | activation, % at 7 µM | 370,000 tested, 0.9% active;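 active = activation above the mean of all tested compounds plus 3 SD, computed per campaign excluding outliers beyond control limits, cut at about 13% in these data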
proKLK7 act conf: proKLK7 zymogen activators, confirmation, biochemical, fluorescence intensity, triplicate; shares compounds with proKLK7 act; purified proKLK7, EDANS-DABCYL substrate fluorescence; scaled: vehicle 0, mature enzyme 100; activation, % at 7 µM; 3,200 tested, 68% active;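 active = activation, as change over the incubation, above the mean of all tested compounds plus 3 SD, cut at about 13% in these data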
EDANS-DABCYL int: EDANS-DABCYL substrate optical interference, artefact control for kallikrein-7 zymogen activator project, biochemical, fluorescence intensity, high throughput. shares compounds with proKLK7 act. no enzyme, 4 h; solvent 0%, active enzyme control 100%. activation, % at 7 µM. 3,200 tested, 80% active. AID 686952, 2013;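 active = activation above the all-compound mean plus 3 SD, ignoring values outside control-based bounds, cut at about 4.8% in these data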;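 also: value is the 4 h activation minus the activation read at time zero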
K7 EDANS ctr: optically interferes with EDANS-DABCYL fluorescence, kallikrein-7 activator counter-screen; 250 tested, 20% active; EDANS-DABCYL peptide fluorescence interference, no enzyme; shares compounds with proKLK7 act; EC50, µM;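 active = compounds that raise the fluorescence signal in this interference counterscreen, with EC50 at or below 10 µM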;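 also: intact quenched peptide substrate alone read at 355 nm excitation and 520 nm emission; signal is fluorescence gain from T0 to T4 after four hours at room temperature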
Starred values were filed as active, the others as inactive; i = inactive; . = not tested or not shown.

SMILES	PP1 inh	PG9 binder	NR1D1 modulator	GASC-1 inh	PP5 inh	proKLK7 act	proKLK7 act conf	EDANS-DABCYL int	others
O=C(Nc1ccc2nsnc2c1)NC1CCCCC1	-0.5	0.7	-2.9	-0.5	0.6	21.0*	27.8*	29.0*
O=C(Nc1c(-c2ccccc2)nc2ncccn12)C1CC1	.	.	1.2	.	.	27.8*	28.0*	33.6*
COC(=O)C1=CN(CC2CCCO2)C=C(C(=O)OC)C1c1ccccc1C(F)(F)F (centres undefined)	0.5	0.0	2.5	-1.0	2.2	-17.6	.	.
COc1ccc(C(=O)C2(C(=O)NCc3ccccc3)CC(c3ccccn3)=NO2)cc1 (centres undefined)	.	.	-0.5	.	.	0.3	.	.
CN(C)Cc1ccccc1-c1cccc2nccn12	.	-0.3	2.0	.	.	19.3*	1.8	3.4
CC1(C)CC(=O)C2=C(C1)N(CCN1CCOCC1)C1=C(C(=O)CC(C)(C)C1)C2c1cccc(Cl)c1	0.8	-0.8	-2.8	-1.5	1.7	25.6*	2.4	8.1*
COC(=O)C1=C(C)N(Cc2ccccc2C(F)(F)F)C(=NCC2CC2)NC1c1cccc(F)c1 (centres undefined)	.	0.7	-4.2	.	.	0.6	.	.
CCC(=O)Oc1ccc2c(c1)CCC1C2CC[C@@]2(C)C1CC[C@@H]2OC(=O)CC (some centres undefined)	.	.	-3.1	.	.	.	.	.
CC1(c2ccccc2)NC(=O)N(NC(=O)COC(=O)c2cc(Br)ccc2O)C1=O (centres undefined)	-1.3	-1.8	-3.7	0.0	0.0	27.5*	34.4*	38.3*
COCc1cc(C)nc(SCC(=O)Nc2ccccc2N2CCOCC2)c1C#N	-5.3	-2.2	5.3	12.9	1.2	2.1	.	.
CCOC(=O)C1=CN(C)C=C(C(=O)OCC)C1c1ccsc1	-3.9	1.4	-1.6	7.0	-0.4	28.8*	-33.6	-28.0
Cc1cc2oc(=O)c(CC(=O)NCCCO)c(C)c2c2occ(C(C)(C)C)c12	9.0	0.1	2.6	-3.6	-1.1	-12.4	.	.
O=C1NN(c2ccc(Br)cc2)C(=O)/C1=C\c1ccc(O)cc1O	0.4	-1.0	10.6	-1.4	0.5	157.2*	180.8*	196.0*
CC(=O)c1ccc(-c2nc3ccccc3n2C)o1	-3.0	4.4	-1.9	14.7	-1.5	66.6*	56.7*	58.8*
CCn1c2c(c3cc(OCC(C)C)ccc31)CCCC2=O	-3.8	1.6	4.7	5.5	3.7	-12.1	.	.
COc1ccc(-c2csc(NC(=O)c3cccc(N4C(=O)CCC4=O)c3)n2)cc1OC	-2.6	-1.4	11.8	24.6	1.3	0.9	.	.
COc1cccc(CNC(=O)[C@H]2CCCN2C(=O)[C@H]2CCCN2C(=O)c2ccc(F)c(C(F)(F)F)c2)c1	.	-1.4	-4.1	.	.	-0.3	.	.
CC(C)(C)C(=O)OC12CCCN(C1)/C(=C/c1ccccc1)C2 (centres undefined)	.	.	5.7	.	.	-0.3	.	.
CCOc1ccc(CCNC(=O)c2ccccn2)cc1OCC	.	.	2.6	.	.	.	.	.
COc1ccc(-c2nnc(SCC(=O)NN=Cc3c(O)ccc4ccccc34)n2-c2ccc(OC)cc2)cc1	.	.	-6.0	.	.	1.5	.	.
COc1ccc(CNCc2c(O)c(Cl)cc3c(C)c(C)c(=O)oc23)c(OC)c1	-0.4	-0.6	-6.0	7.5	-1.1	31.9*	74.3*	77.7*
COC(=O)c1cc(N=CC2=C(O)CC(C)(C)CC2=O)cc(C(=O)OC)c1	-4.2	-2.2	0.5	-8.5	-3.8	25.1*	46.8*	45.4*
Cc1ccc(-c2nc3ncccn3c2NC(=O)Nc2ccc(F)cc2)cc1	.	.	-1.0	.	.	12.6*	-12.5	-6.5
Nc1nc2ccc(Cl)cc2cc1C(=O)NC1CC1	.	1.3	2.2	.	.	16.2*	12.4	8.8*
CCOc1ccc(-c2cc(C(C)=O)c3n(c2=O)CCC3)cc1	.	.	1.6	.	.	-0.3	.	.
COc1cccc(-c2cc(=O)c3cc(NC(C)=O)ccc3[nH]2)c1	1.2	0.7	3.1	-6.3	4.2	25.3*	32.5*	32.0*
c1ccc([C@@H]2CCNC[C@H]2COc2ccc3c(c2)OCO3)cc1	.	.	-9.0	.	.	.	.	.

High-throughput results: PubChem, several laboratories
